From PubChem
The list is not random: actives were taken first. Their share in the collection is about 3.2%.
GDH-TPI inh = inhibits GDH-TPI coupling enzymes, artifact for Mtb FBA screen. GDH-TPI coupled enzyme counterscreen, NADH absorbance. 360,000 tested, 1.2% active. inhibition, % at 4.8 µM; in the data active means inhibition above about 30%;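 further: 0% = DMSO wells and 100% = wells lacking the enzyme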
Rv3671c protease = inhibits the M. tuberculosis serine protease Rv3671c. P9WHR9. inhibition, % at 5.96 µM. 320,000 tested, 0.048% active. AID 2606; in the data active means inhibition above about 38%;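 further: extracellular domain of Rv3671c used as enzyme; 0% = enzyme with DMSO and 100% = no enzyme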
Mtb betalactam = beta-lactam sensitization of Mtb H37Rv; M. tuberculosis H37Rv growth with meropenem, percent inhibition; inhibition, % at 25 µM; 330,000 tested, 0.27% active; AID 434955; call rule not given here;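 further: growth measured after seven days incubation then overnight dye step; 0% = bacteria only wells and 100% = bacteria with antibiotic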
UGM FP inh = inhibitors of M. tuberculosis UDP-galactopyranose mutase. P9WIQ1. purified UGM, fluorescence polarization probe displacement. inhibition, % at 10 µM. 320,000 tested, 0.06% active. AID 504406; in the data active means inhibition above about 10%, passing the limit was not always enough
FBA Mtb inh = inhibitors of M. tuberculosis fructose-bisphosphate aldolase; AID 588726; 360,000 tested, 2.3% active; purified M. tuberculosis FBA, fluorescence read-out; P9WQA3; inhibition, % at 1 µM; in the data active means inhibition above about 27%;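 further: 0% = vehicle and 100% = reference inhibitor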
Target sequence (P9WQA3 whole entry, looked up): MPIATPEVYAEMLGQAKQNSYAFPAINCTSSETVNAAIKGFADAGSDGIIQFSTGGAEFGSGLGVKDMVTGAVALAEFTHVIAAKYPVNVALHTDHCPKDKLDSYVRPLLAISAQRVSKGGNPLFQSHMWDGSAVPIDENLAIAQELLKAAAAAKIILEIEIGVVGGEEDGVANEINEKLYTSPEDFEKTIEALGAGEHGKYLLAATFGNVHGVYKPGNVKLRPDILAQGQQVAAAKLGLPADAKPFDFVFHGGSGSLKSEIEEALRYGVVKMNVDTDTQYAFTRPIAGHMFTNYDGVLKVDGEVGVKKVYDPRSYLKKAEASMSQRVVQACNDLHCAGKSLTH
PriA SSB inh = inhibitors of Klebsiella pneumoniae PriA binding to SSB C-terminal tail. AlphaScreen SSBct-PriA binding, biotinylated peptide. inhibition, % at 33 µM. 430,000 tested, 0.6% active; in the data active means inhibition mostly above about 37%, no sharp cut-off; inactive means mostly below about 20%;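 further: plate controls were negative control peptide for no effect and reference peptide for full effect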
An asterisk follows results filed as active; i = inactive; . = no result given; + = active, no number; ! = not confirmed by another sample.

SMILES | GDH-TPI inh | Rv3671c protease | Mtb betalactam | UGM FP inh | FBA Mtb inh | PriA SSB inh
CO[C@@H](CNC(=O)c1cccc(Cl)c1)c1cccc(F)c1 | . | . | . | . | . | -23
C=CCn1c(SCC(=O)c2cc(C)n(-c3ccccc3)c2C)nc2sc3c(c2c1=O)CCC(C)C3 (centres undefined) | . | . | . | . | . | -1
Cc1ccc(C=NN2CCCCC2)o1 | . | . | . | . | . | -3
COc1cccc(C(=O)CSc2ccc(NC(=O)c3ccco3)nn2)c1 | . | . | . | . | . | -10
Cn1c(=O)c2cc(NC(=O)CCc3cccnc3)ccc2n1Cc1ccc(F)cc1 | 8 | . | . | . | 175* | .
CN1/C(=C/C(=O)COC(=O)CN2C(=O)C3CC=CCC3C2=O)C(C)(C)c2ccccc21 (centres undefined) | 30 | . | . | . | 6 | -14
COC(=O)c1sccc1-c1ccc(C=NOCc2c(Cl)cccc2Cl)o1 | . | . | . | . | . | -4
NS(=O)(=O)c1ccc(N2C(=O)C(=O)C(=C(O)c3ccccc3)C2c2ccc(Cl)cc2)cc1 (centres undefined) | . | . | . | . | . | 3
O=C(c1ccco1)N1CCN(C(=O)C2(c3cccs3)CCOCC2)CC1 | . | . | . | . | . | 2
CCOC(=O)c1[nH]c2ccccc2c1NC(=O)c1ccc2c(c1)OCO2 | 3 | -8 | 0 | 3 | 4 | 97*
CCNC(=O)c1sc(=S)n(CC)c1N | 32* | -8 | -16 | 0 | -2 | -23
CCc1noc(C)c1C(=O)NCCN1C(=O)S/C(=C\c2ccc(OC)cc2)C1=O | 31* | -3 | -3 | 4 | -5 | -13
CCC(=O)Nc1nnc(S(=O)(=O)N2c3ccccc3CC2C)s1 (centres undefined) | 0 | 8 | 0 | -2 | 4 | 100*
CCN(CC)S(=O)(=O)c1ccc(N=N/C(C(C)=O)=C(/C)O)cc1 | 40* | -8 | -2 | -1 | -1 | .
Cc1ccc(C(=O)N/C(=C\c2ccc(-c3cccc([N+](=O)[O-])c3)o2)C(=O)NCCCN2CCOCC2)cc1 | 47* | 5 | 9 | -1 | 0 | -12
CN1CCN(c2ccc([N+](=O)[O-])c(N3CCCC3)c2)CC1 | . | . | . | . | . | 58*
COc1ccc(C)cc1NC(=O)CSc1ccccn1 | . | . | . | . | . | 56*
CCCc1nnsc1C(=O)NC[C@](C)(OC)c1ccccc1F | . | . | . | . | . | -9
COc1cc(C=NN=C(N)c2nonc2N)cc(Br)c1OCc1cccc(C)c1 | . | . | . | . | . | -8
N#Cc1nc(-c2cccs2)oc1N1CCOCC1 | 28 | -1 | 0 | -2 | + | 11
Cc1cc(C(=O)N2CCC(CSCc3ccco3)CC2)no1 | . | . | . | . | . | -22
O=C(Nc1nc(-c2ccccn2)cs1)c1ccc(-n2cccn2)cc1 | . | . | . | . | . | 49
COc1ccc(Nc2nc(OC)nc(OC)n2)cc1 | 0 | -2 | -7 | 1 | 0 | -3
CS(=O)(=O)c1ccc2nc(NC(=O)c3cccc(NS(=O)(=O)c4ccccc4)c3)sc2c1 | . | . | . | . | . | 7
O=C(c1ccc2nsnc2c1)N1CCC(n2c(=O)[nH]c3ccccc3c2=O)CC1 | . | . | . | . | . | 0
SMILES | GDH-TPI inh | Rv3671c protease | Mtb betalactam | UGM FP inh | FBA Mtb inh | PriA SSB inh
Cc1cc(C)c2nc(N(CCCN(C)C)C(=O)c3ccc(S(=O)(=O)N4CCCCCC4)cc3)sc2c1 | 6 | 6 | 81 | -3 | 3 | 36*!
COc1ccc(/C=C/C(=O)NC(=S)Nc2ccccn2)cc1 | 16 | 0 | 8 | 0 | 4 | 38*
O=C(C[n+]1cccc2ccccc21)c1ccc(Cl)cc1 | 10 | -7 | 2 | 0 | 125* | -1
CCCCn1nc2cc(C(=O)NCc3ccccc3OC)ccc2c1OCC | -8 | -3 | 26 | 2 | 19 | 0
Cc1nnc(SCC(=O)N2CCCc3ccccc32)c2c1cnn2-c1ccc(F)cc1 | . | . | . | . | . | -8
CCOC(=O)C1=C(C)N=c2sc(=Cc3ccc(OCC(=O)O)cc3)c(=O)n2C1c1ccc(OC)cc1OC (centres undefined) | . | . | . | . | . | -5
Cc1cc(F)ccc1S(=O)(=O)N1CCC[C@H](Cc2nc(-c3ccsc3)no2)C1 | . | . | . | . | . | 3
Cc1c(C(=O)O)oc2c1[C@@H](O)CCC2 | . | . | . | . | . | -9
Cc1ccc(-c2cc(C(=O)NN=Cc3ccc(Cl)cc3)n[nH]2)o1 | . | . | . | . | . | 2
CN(C)c1ccc(C(=S)N2CCN(C(=O)c3cccs3)CC2)cc1 | . | . | . | . | . | -20
Cn1c(=O)oc2cc(S(=O)(=O)N3CCCC(C(=O)NCC4COc5ccccc5O4)C3)ccc21 (centres undefined) | 5 | 10 | -3 | -3 | 1 | 104*
CC(=O)Oc1ccc2cc(-c3ccccc3)c(=O)oc2c1 | 6 | -9 | -4 | 0 | 158* | 3
Cn1c(O)c(N=NC(=O)CNC(=O)c2cccnc2)c2ccccc21 | 39* | -4 | -5 | 2 | 0 | -16
COc1ccc(S(=O)(=O)N2CCCC2CNC(=O)C(=O)Nc2cccc(C)c2C)cc1 (centres undefined) | . | . | . | . | . | 9
CCCCn1c(O)c(/C=N/NC(=O)c2ccncc2)c(=O)[nH]c1=O | 46* | -1 | 100 | 1 | 1 | .
COc1ccc2c(Cl)c(C(=O)N/N=C3\CCCC(=O)C3)sc2c1 | 34* | 3 | 8 | 1 | -5 | .
CCCCCCCCCC[n+]1cccc2c3ccccc3ccc21 | 4 | . | . | . | 29* | -4
O=S(=O)(c1ccc(Cl)cc1)N1CCN=C1SCc1ccc(Cl)cc1Cl | . | . | . | . | . | -14
CS(=O)(=O)c1ccc(N2CCC(Cc3ccccc3)CC2)c([N+](=O)[O-])c1 | . | . | . | . | . | 41*
Cc1cc(=O)n2c3ccccc3n(CC(O)CN3CCOCC3)c2c1C#N (centres undefined) | 12 | 1 | 3 | -2 | 6 | -6
COc1ccc(SCCC(=O)Nc2ccc3sc(C)nc3c2)cc1 | . | . | . | . | . | -5
O=C(Cn1cnc([N+](=O)[O-])n1)NN=Cc1cccc2ccccc12 | . | . | . | . | . | 1
CC(C)c1ccc(CNc2ccc([N+](=O)[O-])cn2)cc1 | 16 | 0 | -5 | -1 | -6 | 5
C/C(=N\Nc1ccc(Cl)c(C(=O)O)c1)c1cc2ccccc2o1 | 31* | -4 | 1 | 0 | -1 | .
O=C(N/N=C\c1ccc(Cl)s1)c1ccc(Cn2cccn2)o1 | 37* | -10 | -5 | -4 | -1 | .
SMILES | GDH-TPI inh | Rv3671c protease | Mtb betalactam | UGM FP inh | FBA Mtb inh | PriA SSB inh
Cc1cccc(C(=O)N/N=C/c2ccc3c(c2)OCO3)n1 | 33* | 5 | 8 | 0 | -3 | .
COc1cc(Cn2c3ccc(NC(=O)NCCc4ccccc4)cc3c(=O)n2C)ccc1F | 2 | . | . | . | 145* | .
COc1ccc(-c2cc(=Nc3cccc(C(=O)O)c3)c3cc(C)ccc3o2)cc1 | 22 | -1 | 4 | 0 | + | 5
CC(=O)C(=NNc1ccc(Cl)cc1Cl)Sc1cccc2cccnc12 | . | . | . | . | . | 73*
COc1ccccc1-c1c(C)oc2c(CN3CCN(C)CC3)c(O)ccc2c1=O | 21 | 15 | 6 | 3 | 143* | -9
NCc1nc(-c2ccccn2)n[nH]1 | . | . | . | . | . | 116*
N#C/C(=C\c1cccc(O)c1)c1nc2ccccc2o1 | 35* | -4 | -2 | 1 | 7 | -3
